From PubChem BioAssay
Vaccinia mCherry – qHTS for Stage-Specific Inhibitors of Vaccinia Orthopoxvirus: mCherry Reporter Primary qHTS. Vaccinia virus mCherry reporter infection, fluorescence. Potency, µM (top dose mostly 36.5 µM), for inactives: at the highest dose activity change, negative = inhibition, hits mostly inhibitors. 310,000 tested, 0.63% active. AID 720579, 2013; calls by dose curve; tested in A549 cells; also: nearly all actives have a fitted effect of over 35% in size
VACV Venus inh – qHTS for Stage-Specific Inhibitors of Vaccinia Orthopoxvirus: Venus Reporter Primary qHTS; Vaccinia virus Venus reporter expression, fluorescence; Potency, µM (titrated, usually from 36.5 µM), for the others: top-dose activity change, negative = inhibition, most hits filed as inhibitors; 330,000 tested, 0.46% active; AID 720580, 2013; calls by dose curve; tested in A549 cells; also: nearly all actives have a fitted effect of over 30% in size
HCV inh – qHTS Assay for Inhibitors of Hepatitis C Virus (HCV); Huh7.5.1 HCVcc-Cre infection, luciferase reporter, 44 h; Potency, µM (series often up to 41.8 µM), without a hit: at the top dose activity change, negative = inhibition, hits mostly inhibitors; 340,000 tested, 3.4% active; AID 651820, 2012; active = well fitted inhibition curve with a large enough effect; inconclusive = small, poorly fitted or top-dose-only effect, or another doubt; inactive = no such curve, though single readings can be large or run the other way
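A cell-based infection assay in which seeded cells (1,000 per well) receive test compound after 4 h, are inoculated with HCVcc-Cre at approximately 0.5 moi, and are incubated 44 h before luminescence detection.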
Active calls of the source: *; [ ] = another dose, or the depositor's remark. Compounds with a hit are over-represented: about 3.3% of the library has one in this group of screens. % is scaled to controls: 0 for no effect and ±100 for the full control effect; potency is read from the fitted curve at half-maximal effect.

Results for CCN(C[C@H]1N[C@@](Cc2ccccc2)(C(=O)OC)[C@H]2C(=O)N(C)C(=O)[C@@H]12)S(=O)(=O)c1ccc(-c2ccccc2)cc1 ?
Vaccinia mCherry: -1%; VACV Venus inh: -25%; HCV inh: 18µM*

Results for CC(C)S(=O)(=O)c1csc(C(=O)Nc2ccc(F)cc2)c1N ?
Vaccinia mCherry: inconclusive; VACV Venus inh: -21%; HCV inh: 3.2µM*

What do the screens show for `NS(=O)(=O)c1ccc(CNC(=O)c2ccc(C(=O)c3ccccc3)cc2)cc1`?
Vaccinia mCherry: -3%; VACV Venus inh: -4%; HCV inh: -1%

What do the screens show for `COc1ccc(CCNC(=O)C(=O)NCC(c2cccnc2)N2CCN(c3ccccc3)CC2)cc1` (stereo not drawn)?
Vaccinia mCherry: -22%; VACV Venus inh: -24%

Results for COCc1c(Br)c(C)nc2sc3c(=O)[nH]nnc3c12 ?
Vaccinia mCherry: inactive; VACV Venus inh: -20%; HCV inh: 9%

Results for CCCC(=O)Nc1sc2c(c1C#N)CC(C)(C)NC2(C)C ?
VACV Venus inh: -5%; HCV inh: -5%

What do the screens show for `Cc1oc(-c2ccc(Cl)cc2)nc1CN1CCCC(C(=O)N2CCOCC2)C1` (stereo not drawn)?
HCV inh: -12%

How did COc1ccc(-c2sc3cc(OC)c(OC)cc3c2C#CCO)cc1 do in these assays?
Vaccinia mCherry: -20%; VACV Venus inh: inconclusive; HCV inh: 1µM*

How did COCCNc1nc(-c2ccccc2)nc2ccccc12 do in these assays?
Vaccinia mCherry: inactive; VACV Venus inh: -14%; HCV inh: inconclusive

How did CCCCN(C)Cc1cc(=O)oc2ccc3ccccc3c12 do in these assays?
HCV inh: -7%

Results for C[C@H](CO)N1C[C@H](C)[C@@H](CN(C)C)Oc2c(NC(=O)Cc3ccccc3)cccc2C1=O ?
Vaccinia mCherry: -10%; VACV Venus inh: -13%; HCV inh: 0.56µM*

What do the screens show for `CCOC(=O)N1CCc2c(sc3c2c(=O)n(-c2ccc(F)cc2)c(=O)n3CC(=O)c2ccc(Cl)cc2)C1`?
Vaccinia mCherry: -7%; VACV Venus inh: -7%

How did CC1(C)CC2CC(C)(CN2c2ncnc3ccccc23)C1 (stereo not drawn) do in these assays?
Vaccinia mCherry: -17%; VACV Venus inh: inconclusive; HCV inh: 11µM*

What do the screens show for `CCOc1ccc(NC(=O)c2cc3c(-c4ccccc4F)nn(C)c3s2)cc1`?
Vaccinia mCherry: -13%; VACV Venus inh: -3%

What do the screens show for `COc1ccccc1CCNc1ncnc2sc(C(=O)N3CCCN(C=O)CC3)c(C)c12`?
Vaccinia mCherry: -13%; VACV Venus inh: -6%

How did Cc1cccc(C)c1NC(=O)CSCc1cnn(-c2ccccc2)c1-n1cccc1 do in these assays?
Vaccinia mCherry: -11%; VACV Venus inh: -15%

Results for COc1ccc(CNC(=O)c2ccc3ccccc3n2)cc1OC ?
Vaccinia mCherry: -27%; VACV Venus inh: -14%; HCV inh: 10µM*

Results for COc1c(N2CCN(C(=S)NCc3ccccc3)C(C)C2)c(F)cc2c(=O)c(C(=O)O)cn(C3CC3)c12 (stereo not drawn) ?
VACV Venus inh: 13µM*; HCV inh: 10µM*

How did COc1cccc(-c2csc(N3CCN(C(=S)Nc4ccc(Cl)cc4)CC3)n2)c1 do in these assays?
Vaccinia mCherry: inconclusive; VACV Venus inh: -27%; HCV inh: 13µM*

Results for CCOC(=O)C(NC(=O)CC(C)C)(Nc1sc(C)c(CC)c1C#N)C(F)(F)F (stereo not drawn) ?
Vaccinia mCherry: -12%; VACV Venus inh: -9%; HCV inh: -6%

What do the screens show for `O=C(COC(=O)c1ccc(C(F)(F)F)cc1)NC(=O)C1CCCCC1`?
Vaccinia mCherry: -15%; VACV Venus inh: -11%

Results for COc1ccccc1CN(C)C(=O)c1ccccc1SCC(=O)N1CCCC1 ?
HCV inh: 8%

What do the screens show for `COc1cccc(CN(C(=O)/C=C/c2ccco2)C2CCS(=O)(=O)C2)c1` (stereo not drawn)?
Vaccinia mCherry: -13%; VACV Venus inh: -6%; HCV inh: 5%

How did CC(=O)Nc1ccc(S(=O)(=O)N2CCN(C(=O)c3ncoc3-c3cccc(F)c3)CC2)cc1 do in these assays?
Vaccinia mCherry: -1%; VACV Venus inh: -21%; HCV inh: inconclusive

How did O=C(O)CCCCCCCCc1cn(CCc2c[nH]c3ccccc23)nn1 do in these assays?
Vaccinia mCherry: -25%; VACV Venus inh: -15%; HCV inh: 18%

How did CCc1ccc(S(=O)(=O)c2cn(C)c3cc(F)c(F)cc3c2=O)cc1 do in these assays?
Vaccinia mCherry: -25%; VACV Venus inh: -22%

Results for C#CCOCCOCCOCCNc1nc(N2CCN(C(=O)CCCCCCCCCCNC(=O)[C@@H](CCC(=O)O)n3cc(CCCCCN)nn3)CC2)nc(N2CCN(C(=O)CCCCCCCCCCNC(=O)[C@H]([C@@H](C)CC)n3cc(CCCCCN)nn3)CC2)n1 ?
Vaccinia mCherry: inactive; VACV Venus inh: inconclusive; HCV inh: inconclusive

How did CCOc1ccc(CNCCc2ccc(S(N)(=O)=O)cc2)cc1 do in these assays?
Vaccinia mCherry: -1%; VACV Venus inh: -10%; HCV inh: -28%

What do the screens show for `CCC(=O)N1CCc2cc(Br)cc(S(=O)(=O)NCc3ccccc3OC)c21`?
Vaccinia mCherry: -5%; VACV Venus inh: -4%; HCV inh: 11%

What do the screens show for `COc1ccccc1NS(=O)(=O)c1cc(NC(=O)c2cc(=O)[nH]c3ccccc23)ccc1N1CCOCC1`?
HCV inh: 25µM*

How did CN1CCN(C2=C(Cl)C(=O)c3ccccc3C2=O)CC1 do in these assays?
Vaccinia mCherry: inconclusive; VACV Venus inh: 10µM*; HCV inh: 7.1µM*

What do the screens show for `CN1CCN(c2ccc(S(=O)(=O)N3CCCCC3)cc2NC(=O)CSCc2ccccc2)CC1`?
Vaccinia mCherry: -6%; VACV Venus inh: -11%; HCV inh: -7%

How did O=C(NCCNC(=O)c1ccccc1F)c1ccccn1 do in these assays?
Vaccinia mCherry: -14%; VACV Venus inh: -7%; HCV inh: 11%

Results for COCc1nnc(NC(=O)C2CCN(C(=O)c3ccccc3)CC2)s1 ?
Vaccinia mCherry: -19%; VACV Venus inh: -11%

How did CCCC12C(=O)C(C)(C(c3ccccc3)=C1c1ccccc1)C1C(=O)N(c3ccc(C)cc3)C(=O)C12 (stereo not drawn) do in these assays?
Vaccinia mCherry: inactive; VACV Venus inh: -11%; HCV inh: 4.5µM*

What do the screens show for `C=CC(=O)N1C/C(=C/c2ccc(Cl)cc2)C(=O)/C(=C\c2ccc(Cl)cc2)C1`?
Vaccinia mCherry: 2.8µM*; VACV Venus inh: 5.6µM*; HCV inh: 4.5µM*

Results for COc1cccc(NC(=S)NC(Cc2ccccc2)c2ccccc2)c1 (stereo not drawn) ?
Vaccinia mCherry: -3%; VACV Venus inh: -16%

What do the screens show for `Nc1c2c(nc3sc4c(c13)CCCCC4)CCCC2`?
Vaccinia mCherry: inconclusive; VACV Venus inh: 10µM*; HCV inh: 22µM*

Results for CC(C)NC(=O)c1ccc2c(=O)n(CC3CCCO3)c(=S)[nH]c2c1 (stereo not drawn) ?
Vaccinia mCherry: -4%; VACV Venus inh: -8%; HCV inh: -11%

How did CN(CCO)C(=O)c1cn(C2CCCN(Cc3cccc4ccccc34)C2)nn1 (stereo not drawn) do in these assays?
Vaccinia mCherry: -6%; VACV Venus inh: -6%

Results for COc1cccc(OC)c1OCC(=O)Nc1ccc(S(=O)(=O)N2CCCC2)cc1 ?
HCV inh: 8.9µM*

How did CCOC(=O)c1sc(N/N=C/c2ccccc2)nc1C do in these assays?
Vaccinia mCherry: -23%; VACV Venus inh: -4%; HCV inh: inconclusive
